Experimental data from PubChem BioAssay.
Values without a mark were called inactive. Activity calls are given as the source filed them.

Assay: S. cerevisiae RM11-1a growth modifiers, primary screen, strain RM11-1a, OD600, basal, 24 h (AID 1177);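 also: cultures grown under basal conditions with no added stressor; test concentration not given here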
Details: OD600, 24 h, higher = more signal, called active from +8 up or from −8 down

Row | Structure (SMILES) | z-score
1 | CN1C(=O)C2C=CC(C(O)c3ccc([N+](=O)[O-])cc3)N(Nc3ccccc3)C2C1=O (stereo not given) | 0.114
2 | C=CCNC(=O)[C@@H]1[C@H]2C(=O)O[C@H](c3ccccc3)[C@H](c3ccccc3)N2[C@H](c2ccc(OCCO)cc2)[C@@]12C(=O)Nc1ccc(C#CC3=CCCCC3)cc12 | 2.01
3 | O=C/C=C/c1ccc(-c2ccccc2)cc1 | -21.6 (active)
4 | CCCCCCc1nc(Cc2cc(OC)c(OC)c(OC)c2)c(C)c2c1[Si](C(C)C)(C(C)C)OC2 | -0.599
5 | [N-]=[N+]=Nc1ccccc1C[C@]1(C(=O)N2CCCCC2)N=C(c2ccc(OCCCO)cc2)O[C@H]1c1ccccc1 | 0.864
6 | COc1ccc(C(O)C2C=CC3C(=O)N(C)C(=O)C3N2Nc2ccccc2)cc1 (stereo not given) | -0.119
7 | COc1ccc(C(=O)Nc2ccc(CN3C(=O)[C@]4(O[C@H](CC(=O)N(CCO)Cc5ccccc5)[C@@H]([Si](C)(C)c5ccc(OC)cc5)[C@@H]4C)c4ccccc43)cc2)cc1 | 2.51
8 | C=C(COC)C(=O)CC[C@@H](OC(=O)c1ccccc1-c1ccccc1C(=O)O)c1ccccc1OCCO | -0.341
9 | C=C1C(=O)C=C2CN(C(=O)c3ccccc3)[C@@](Cc3ccc(F)cc3)(C(=O)OC)[C@@H]12 | -2.19
10 | C=CCOC(=O)[C@@H]1[C@H]2C(=O)O[C@H](c3ccccc3)[C@H](c3ccccc3)N2[C@H](c2ccc(OCCOC(=O)[C@H]3C[C@H]4C(=O)N[C@@H](CCCCN(C)C)C(=O)N4[C@H]3c3cccc(OCCO)c3)cc2)[C@@]12C(=O)Nc1ccccc12 | 0.237
